# Some structures have more than one record in an assay (separate samples or runs), and their calls can disagree. Calls of active or inactive are those of the source. The calls were made as follows: active = hit-call score of the fitted dose curve at least 0.9, where 1 is the maximum; inactive = score below 0.9.
# Test: APR_HepG2_MitoticArrest_24hr: Apredica 24-hour HepG2 Assay for Mitotic Arrest (AID 2282910)
# Details: high-content imaging, actives raise or lower the signal
# Experimental: APR_HepG2_24hr is a cell-based, multiplexed-readout assay that uses HepG2, a human liver cell line, with measurements taken at 24 hours after chemical dosing in a 384-well plate.APR_HepG2_MitoticArrest_24hr is one of 10 assay component(s) measured or calculated from the APR_HepG2_24hr assay. It is designed to make measurements of cell phenotype, a form of morphology reporter, as detected with fluorescence intensity signals by HCS Fluorescent Imaging technology.Data from the assay component APR_HepG2_MitoticArrest_24hr was analyzed into 1 assay endpoint. This assay endpoint, APR_HepG2_MitoticArrest_24hr, was analyzed with bidirectional fitting relative to DMSO as the negative control and baseline of activity. Using a type of morphology reporter, measures of protein for gain or loss-of-signal activity can be used to understand the signaling at the pathway-level as they relate to the gene . Furthermore, this assay endpoint can be referred to as a primary readout, because this assay has produced multiple assay endpoints where this one serves a signaling function. To generalize the intended target to other relatable targets, this assay endpoint is annotated to the cell cycle intended target family, where the subfamily is arrest.
# Cells were treated with dimethyl sulfoxide (DMSO) as a solvent control at a final concentration of 0.5% v/v or with compounds in DMSO with a resulting final DMSO concentration of 0.5% v/v. Compound treatment was done at concentrations of 0.39, 0.78, 1.56, 3.12, 6.24, 12.5, 25, 50, 100, and 200 uM in duplicate on each plate. Cells were treated with compounds for 1, 24, or 72 hr. Carbonyl […] m-chloro-phenylhydrazone (CCCP) and taxol were used as positive controls for mitochondrial function and cytoskeletal stability, respectively; DMSO served as the negative control for this experiment. Cells were fixed by the direct addition of 50 uL formaldehyde in Hank's Balanced Salt Solution (HBSS) to a final concentration of 3.7%. After incubation in the fixation medium for 30 min at room temperature (293-298 K), cells were rinsed twice with HBSS and treated with cell permeabilization buffer (16 uL of 0.5% Triton X-100) for 10 min at room temperature (293-298 K) before labeling. For mitochondrial membrane potential and mitochondrial measurements, pre-fixed cells were incubated with 50 uL of MitoTracker Red CMXRos (Invitrogen) at a concentration of 250 nM for 30 min before fixation. In the remaining cases, post-fixed cells were labeled by incubation with a multiplexed mixture of primary antibodies in HBSS for 60 min at room temperature (293-298 K) to detect immunoreactivity of c-Jun (1:500), phospho-histone H3 (1:100), phospho-histone H2A.x (1:200), p53 (1:400), alpha-tubulin (1:200) and Hoechst 33342 (2 ug/mL). Cells were labeled for multiplexed imaging on two separate plates: a) Hoechst 33342, MitoTracker Red, phospho-histone H3, and alpha-tubulin, and b) Hoechst 33342, phospho-histone H2A.x, and c-Jun. A final rinse with HBSS (50 uL) was performed before analysis. The primary and secondary antibodies for the proteins were phospho-histone H3 (rabbit anti-phospho-histone H3 and FITC-donkey anti-rabbit IgG), phospho-histone H2A.x (mouse anti-phospho-histone H2A.x and FITC-donkey anti-mouse IgG), c-Jun (rabbit anti-phospho-c-Jun and Cy3-donkey anti-rabbit IgG), p53 (sheep anti-p53 and Cy5-donkey anti-sheep IgG), alpha-tubulin (mouse anti-alpha-tubulin and Cy5-donkey anti-mouse IgG). These antibodies are available as the CellCiphr HepG2 assay kit (Millipore).Digital images of each well were captured using a Cellomics ArrayScan VTI (Thermo Scientific Cellomics) (0.8 NA objective, 0.63x optical coupler, and XF-93 filter set) at 20x magnification. The images were acquired using the autofocus feature of the ArrayScan instrument, which entails the following steps. First, the camera focuses on channel 1 (Hoechst 33342), where nuclei are identified. Second, a Z offset of 1 um is used for capturing mitochondria (MitoTracker Red). […]
SMILES,outcome,AC50
CN(C)N=O,inactive,–
CCN1CCC2(CC1)COc1cc3c(cc12)N(C(=O)c1ccc(-c2ccc(-c4nnc(C)o4)cc2C)cc1)CC3,–,13.2 µM (active)
C[C@]12CCC(=O)C[C@@H]1CC[C@@H]1[C@@H]2CC[C@]2(C)[C@@H](O)CC[C@@H]12,inactive,–
Cn1sc(Cl)cc1=O,–,110 µM (active)
NC(=O)O,–,5.54 µM (active)
CC(C)(c1ccccc1)c1ccc(O)c(C(C)(C)c2ccccc2)c1,inactive,–
CC12CC1(C)C(=O)N(c1cc(Cl)cc(Cl)c1)C2=O (centres undefined),inactive,–
Cc1ccccc1N,inactive,–
ClCC(Cl)CCl,inactive,–
CCC(C)(C)c1ccc(O)c(C(C)(C)CC)c1,–,32.3 µM (active)
O=C(O)C(F)(F)C(F)(F)C(F)(F)C(F)(F)C(F)(F)C(F)(F)C(F)(F)C(F)(F)C(F)(F)C(F)(F)F,–,60.9 µM (active)
C=CC(=O)OCCCCCC(C)C,inactive,–
CCC(=O)C(CC(C)N(C)C)(c1ccccc1)c1ccccc1 (centres undefined),inactive,–
ClC1(Cl)C2(Cl)C3(Cl)C4(Cl)C(Cl)(Cl)C5(Cl)C3(Cl)C1(Cl)C5(Cl)C24Cl (centres undefined),inactive,–
O=C1C2(Cl)C3(Cl)C4(Cl)C(Cl)(Cl)C5(Cl)C3(Cl)C1(Cl)C5(Cl)C24Cl (centres undefined),inactive,–
CC(C)(C)CC(C)(C)c1ccc(O)cc1,–,49.6 µM (active)
O=C(O)C(F)(F)C(F)(F)C(F)(F)C(F)(F)C(F)(F)C(F)(F)F,inactive,–
CC(=O)[O][Hg][c]1ccccc1,–,3.06 µM (active)
Oc1cccc2cccnc12,inactive,–
O=C(Nc1ccc2[nH]ccc2c1)c1cc2cc(F)ccc2n1Cc1cccc(F)c1,–,30.9 µM (active)
CCCCCCCCc1ccc(O)cc1,–,77.2 µM (active)
CC(C)(C)c1cc(O)ccc1O,inactive,–
COc1cc(-c2ccc(N)c(OC)c2)ccc1N,inactive,28.8 µM (active)
O=c1[nH]c(=O)[nH]c(=O)[nH]1,inactive,–
C=C(C)C(=O)[O][Sn]([CH2]CCC)([CH2]CCC)[CH2]CCC,–,0.248 µM (active)
C[C@@H]1C[C@@H]([C@H](O)CC2CC(=O)NC(=O)C2)C(=O)[C@@H](C)C1,inactive,–
O=C(O)C(Cl)(Cl)Cl,inactive,–
CC(C)(OO)c1ccccc1,–,71.4 µM (active)
